# Measurements: PubChem BioAssay (EPA / NIEHS)
# Inconclusive results are not listed. Active and inactive are the calls of the source. Rule for the calls, unless noted: active = hit-call score of the fitted dose curve at least 0.9, where 1 is the maximum; inactive = score below 0.9.
# Assays:
# [1] = ATG_PBREM_CIS: Attagene CIS-FACTORIAL HepG2 Assay for human Phenobarbital-responsive Enhancer Module (PBREM) (AID 2282955); details: HepG2 PBREM cis-reporter, Attagene multiplexed transcription; actives raise or lower the signal
# Procedure, shortened: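 Measures endogenous factor action on a phenobarbital-responsive enhancer module. HepG2 transiently carrying cis reporters, 24 h treatment, mRNA read-out by RT-PCR plus capillary electrophoresis.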
# [2] = biological target: Paired box protein Pax-6 (Homo sapiens) (UniProt P26367); assay: ATG_Pax6_CIS: Attagene CIS-FACTORIAL HepG2 Assay for human Paired Box 6 (PAX6) (AID 2282956); details: HepG2 CIS-FACTORIAL PAX6 reporter transcription, RNA readout; actives raise or lower the signal
# Procedure, shortened: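 Fluorescent RT-PCR products separated by capillary electrophoresis report PAX6-linked promoter mRNA in HepG2 cells 24 h post-dose. Curves fitted bidirectionally, DMSO as negative control.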
# [3] = ATG_PXRE_CIS: Attagene CIS-FACTORIAL HepG2 Assay for human Pregnane X Receptor Element (PXRE) (AID 2282957); details: HepG2 Attagene CIS-FACTORIAL PXRE reporter, mRNA; actives raise or lower the signal
# Procedure, shortened: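 Bidirectional activity, baselined to DMSO, derived from reporter mRNA fluorescence (RT-PCR plus capillary electrophoresis) in HepG2 cells bearing cis-promoter reporter units, 24 h exposure.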
# [4] = ATG_PPRE_CIS: Attagene CIS-FACTORIAL HepG2 Assay for human Peroxisome Proliferator-activated Response Element (PPRE) (AID 2282958); details: HepG2 PPRE cis-element reporter, Attagene transcription factor profiling; actives raise or lower the signal
# Procedure, shortened: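 PPRE activity in HepG2: transient cis-reporter transfection, 24 h compound incubation, reporter mRNA by RT-PCR and CE fluorescence; gain/loss fitted against DMSO.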
# [5] = ATG_RORE_CIS: Attagene CIS-FACTORIAL HepG2 Assay for human RAR-related Orphan Receptor Element (RORE) (AID 2282959); details: HepG2 Attagene cis-factorial RORE reporter, mRNA; actives raise or lower the signal
# Procedure, shortened: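 A 24-hour exposure of transfected HepG2 hepatoma cells precedes RNA isolation and reporter RT-PCR. Labeled products are digested with HpaI and resolved by capillary electrophoresis, with gain or loss of signal scored relative to DMSO.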
# [6] = ATG_Sox_CIS: Attagene CIS-FACTORIAL HepG2 Assay for human SRY-box transcription factor (SOX) (AID 2282960); details: HepG2 Attagene cis-factorial SOX reporter, mRNA; actives raise or lower the signal
# Procedure, shortened: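 HepG2, cis reporter units, 24 h exposure. Reporter mRNA: RT-PCR → FAM labelling → HpaI → CE fluorescence. Bidirectional fit vs DMSO.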
# [7] = biological target: Transcription factor Sp1 (Homo sapiens) (UniProt P08047); assay: ATG_Sp1_CIS: Attagene CIS-FACTORIAL HepG2 Assay for human Specificity Protein 1 (Sp1) (AID 2282961); details: HepG2 Sp1 cis-reporter transcription, actives raise or lower the signal
# Procedure, shortened: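 Liver-derived HepG2 cells, cis-element reporter library, 24 h treatment; RNA isolated, cDNA amplified with reporter-specific primers, FAM-labeled fragments sized on capillary analyzer. DMSO baseline, bidirectional curve fit.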
# [8] = ATG_SREBP_CIS: Attagene CIS-FACTORIAL HepG2 Assay for human Sterol Regulatory Element Binding (SREBP) (AID 2282962); details: HepG2 Attagene cis-factorial SREBP reporter, mRNA; actives raise or lower the signal
# Procedure, shortened: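 Endogenous factor activity is measured in HepG2 through multiplexed reporter units under cis-element control. Following a 24 h incubation, reporter transcripts are reverse-transcribed, PCR-amplified and sized by capillary electrophoresis; activity is fitted in both directions relative to DMSO.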
# [9] = biological target: Signal transducer and activator of transcription 3 (Homo sapiens) (UniProt P40763); assay: ATG_STAT3_CIS: Attagene CIS-FACTORIAL HepG2 Assay for human Signal Transducer and Activator of Transcription 3 (STAT3) (AID 2282963); details: HepG2, Attagene cis-factorial STAT3 reporter transcription; actives raise or lower the signal
# Procedure, shortened: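 HepG2, MRTU-transfected, 24 h dosing. RNA → RT → PCR → FAM label → HpaI → CE. Bidirectional fit vs DMSO.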
# [10] = ATG_TA_CIS: Attagene CIS-FACTORIAL HepG2 Assay for human TA Basal Promoter (AID 2282964); details: HepG2 Attagene CIS-factorial TA basal promoter reporter; actives raise or lower the signal
# Procedure, shortened: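 Transient MRTU transfection of HepG2 preceded 24 h compound exposure. Reporter mRNA levels were then read by RT-PCR with capillary electrophoresis, and this background-control endpoint was fitted bidirectionally to DMSO.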
# [11] = ATG_TCF_b_cat_CIS: Attagene CIS-FACTORIAL HepG2 Assay for human T-Cell-Factor with beta-catenin (TCF/b-cat) (AID 2282965); details: HepG2 TCF/beta-catenin cis-reporter transcription, actives raise or lower the signal
# Procedure, shortened: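 HepG2 cells transiently transfected with multiple cis-promoter-regulated reporter transcription units, so endogenous transcription factor activity is measured. Reporter mRNA read 24 hours after dosing by RT-PCR, fluorescent labelling and capillary electrophoresis; bidirectional fitting against DMSO.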
# [12] = ATG_TAL_CIS: Attagene CIS-FACTORIAL HepG2 Assay for human TAL Basal Promoter (AID 2282966); details: HepG2 Attagene cis-factorial TAL promoter reporter; actives raise or lower the signal;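 note: background control endpoint measuring basal TAL promoter reporter mRNA not a specific factor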
# Procedure, shortened: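 Human hepatoma HepG2 cells, transfected with promoter-regulated reporter units, were treated 24 h. Reporter transcript levels, measured through RT-PCR and capillary electrophoresis, were fitted for gain or loss relative to DMSO.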
# [13] = ATG_TGFb_CIS: Attagene CIS-FACTORIAL HepG2 Assay for human Transforming Growth Factor (TGF) (AID 2282967); details: HepG2 Attagene CIS TGFb reporter, mRNA transcription; actives raise or lower the signal
# Procedure, shortened: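 After a 24-hour incubation with compound, transfected HepG2 cells were lysed for RNA; reporter cDNA was amplified, fluorescently end-labeled and separated by CE. DMSO served as baseline for bidirectional fits.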
# [14] = ATG_VDRE_CIS: Attagene CIS-FACTORIAL HepG2 Assay for human Vitamin D Receptor Element (VDRE) (AID 2282968); details: HepG2 VDRE cis-reporter transcription, actives raise or lower the signal
# Procedure, shortened: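 Steps: transfect HepG2 with multiple reporter transcription units; dose chemicals 24 h; isolate RNA; RT-PCR; label with 6-FAM primer extension; HpaI digest; capillary electrophoresis. Curves fitted both directions against DMSO.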
# [15] = biological target: Nuclear receptor subfamily 1 group I member 3 (Homo sapiens) (UniProt Q14994); assay: ATG_CAR_TRANS: Attagene TRANS-FACTORIAL HepG2 Assay for human Constitutive Androstane Receptor (CAR) (AID 2282969; active = hit-call score of the fitted dose curve at least 0.9, where 1 is the maximum;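 note: activators raise reporter mRNA above DMSO so AC50 marks induction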); details: HepG2 Attagene TRANS-FACTORIAL CAR reporter
# Procedure, shortened: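 Steps: transient transfection of HepG2 with multiple GAL4-UAS reporter units; 24 h compound incubation; RNA isolation, RT-PCR, 6-FAM primer extension, HpaI digest; capillary electrophoresis. Gain-of-signal relative to DMSO negative control.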
# [16] = biological target: Estrogen receptor (Homo sapiens) (UniProt P03372); assay: ATG_ERa_TRANS: Attagene TRANS-FACTORIAL HepG2 Assay for human Estrogen Receptor alpha (ERa) (AID 2282970; active = hit-call score of the fitted dose curve at least 0.9, where 1 is the maximum); details: HepG2 Attagene TRANS ERa GAL4 reporter, mRNA
# Procedure, shortened: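 Signal derives from fluorescence of labelled reporter PCR fragments separated by capillary electrophoresis. HepG2 cells transiently carrying multiple GAL4-UAS reporter units were treated 24 hours, and induction above DMSO baseline was fitted as activity.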
# [17] = biological target: X-box-binding protein 1 (Homo sapiens) (UniProt P17861); assay: ATG_Xbp1_CIS: Attagene CIS-FACTORIAL HepG2 Assay for human X-box Binding Protein 1 (XBP1) (AID 2282972); details: HepG2 XBP1 cis-element reporter, Attagene multiplex; actives raise or lower the signal
# Procedure, shortened: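 Multiplexed cis-reporter readout in transfected HepG2 liver cells. Exposure lasted 24 hours. Activity in either direction was fitted against DMSO as negative control and baseline.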
# [18] = ATG_M_19_TRANS: Attagene TRANS-FACTORIAL HepG2 Assay for M19 Transcription Factor (Internal Marker) (AID 2282974; active = hit-call score of the fitted dose curve at least 0.9, where 1 is the maximum); details: HepG2 Attagene TRANS-FACTORIAL M19 internal marker reporter
# Procedure, shortened: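 Transfected HepG2 (GAL4-UAS MRTUs), 24 h compound, TriZol RNA, DNase-treated RT, reporter PCR, FAM label, HpaI digest, CE fluorescence; gain vs DMSO.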
# [19] = ATG_GAL4_TRANS: Attagene TRANS-FACTORIAL HepG2 Assay for GAL4 (Internal Marker) (AID 2282976; active = hit-call score of the fitted dose curve at least 0.9, where 1 is the maximum); details: HepG2 Attagene TRANS GAL4 internal marker reporter
# Procedure, shortened: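 Liver HepG2 line bearing multiplexed GAL4-UAS reporter constructs; 24 h chemical treatment. Transcripts were quantified as fluorescent fragments on capillary electrophoresis after RT-PCR and HpaI cut, with activity fitted upward from DMSO.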
# [20] = biological target: Steroid hormone receptor ERR1 (Homo sapiens) (UniProt P11474); assay: ATG_ERRa_TRANS: Attagene TRANS-FACTORIAL HepG2 Assay for human Estrogen-Related Receptor alpha (ERRa) (AID 2282971; active = hit-call score of the fitted dose curve at least 0.9, where 1 is the maximum); details: HepG2 Attagene TRANS reporter, ERRa transactivation
# Procedure, shortened: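 Signal gain relative to DMSO for an ERRa-Gal4 chimeric receptor, read as reporter mRNA by RT-PCR/capillary electrophoresis. Human HepG2 liver cells, transient multiplex reporter transfection, 24 h chemical exposure.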
# Paired box protein Pax-6 (Homo sapiens), sequence (P26367 whole entry, looked up): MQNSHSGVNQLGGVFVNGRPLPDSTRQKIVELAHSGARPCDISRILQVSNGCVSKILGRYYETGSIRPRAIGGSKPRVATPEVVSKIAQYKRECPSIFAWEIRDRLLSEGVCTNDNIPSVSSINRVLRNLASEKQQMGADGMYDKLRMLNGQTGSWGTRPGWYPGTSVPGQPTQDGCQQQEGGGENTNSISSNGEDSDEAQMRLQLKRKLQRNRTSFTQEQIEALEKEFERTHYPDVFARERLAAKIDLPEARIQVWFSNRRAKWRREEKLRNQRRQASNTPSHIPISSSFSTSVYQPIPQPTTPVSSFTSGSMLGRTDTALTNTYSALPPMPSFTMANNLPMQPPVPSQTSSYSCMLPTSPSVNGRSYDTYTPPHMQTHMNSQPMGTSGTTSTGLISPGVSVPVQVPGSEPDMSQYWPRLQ
# Transcription factor Sp1 (Homo sapiens), sequence (P08047 whole entry, looked up, the tested form may be a part): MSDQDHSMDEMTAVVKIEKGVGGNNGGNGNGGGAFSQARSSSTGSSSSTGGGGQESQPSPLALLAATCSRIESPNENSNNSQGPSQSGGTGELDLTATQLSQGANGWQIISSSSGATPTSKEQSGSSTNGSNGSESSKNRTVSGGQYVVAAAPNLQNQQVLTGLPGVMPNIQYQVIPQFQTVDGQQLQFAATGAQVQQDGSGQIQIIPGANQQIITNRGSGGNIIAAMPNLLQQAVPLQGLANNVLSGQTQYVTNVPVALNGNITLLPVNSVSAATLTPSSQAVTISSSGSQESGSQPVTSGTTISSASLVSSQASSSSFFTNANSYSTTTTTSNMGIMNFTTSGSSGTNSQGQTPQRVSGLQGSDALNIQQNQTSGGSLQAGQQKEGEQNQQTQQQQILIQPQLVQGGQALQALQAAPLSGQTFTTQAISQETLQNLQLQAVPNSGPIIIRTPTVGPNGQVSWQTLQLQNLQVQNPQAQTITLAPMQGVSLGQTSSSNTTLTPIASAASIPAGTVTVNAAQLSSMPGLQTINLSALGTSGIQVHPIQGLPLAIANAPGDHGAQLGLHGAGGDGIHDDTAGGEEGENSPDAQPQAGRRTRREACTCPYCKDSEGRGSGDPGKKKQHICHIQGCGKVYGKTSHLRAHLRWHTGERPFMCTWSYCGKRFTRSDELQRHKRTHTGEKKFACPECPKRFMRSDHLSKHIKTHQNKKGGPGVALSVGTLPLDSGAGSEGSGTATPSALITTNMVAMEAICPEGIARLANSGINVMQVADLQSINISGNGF
# Steroid hormone receptor ERR1 (Homo sapiens), sequence (P11474 whole entry, looked up, the tested form may be a part): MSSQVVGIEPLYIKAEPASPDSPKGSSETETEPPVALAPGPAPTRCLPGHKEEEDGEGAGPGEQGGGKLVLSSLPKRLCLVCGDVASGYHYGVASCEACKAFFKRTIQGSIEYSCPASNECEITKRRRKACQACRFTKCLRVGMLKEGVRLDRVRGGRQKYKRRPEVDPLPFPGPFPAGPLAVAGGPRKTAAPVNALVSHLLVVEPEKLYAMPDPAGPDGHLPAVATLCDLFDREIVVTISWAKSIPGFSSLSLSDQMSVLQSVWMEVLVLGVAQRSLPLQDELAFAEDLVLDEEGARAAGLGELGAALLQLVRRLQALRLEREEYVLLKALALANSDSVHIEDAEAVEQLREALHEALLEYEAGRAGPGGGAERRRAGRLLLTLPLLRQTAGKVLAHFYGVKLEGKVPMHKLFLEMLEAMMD
# Nuclear receptor subfamily 1 group I member 3 (Homo sapiens), sequence (Q14994 whole entry, looked up, the tested form may be a part): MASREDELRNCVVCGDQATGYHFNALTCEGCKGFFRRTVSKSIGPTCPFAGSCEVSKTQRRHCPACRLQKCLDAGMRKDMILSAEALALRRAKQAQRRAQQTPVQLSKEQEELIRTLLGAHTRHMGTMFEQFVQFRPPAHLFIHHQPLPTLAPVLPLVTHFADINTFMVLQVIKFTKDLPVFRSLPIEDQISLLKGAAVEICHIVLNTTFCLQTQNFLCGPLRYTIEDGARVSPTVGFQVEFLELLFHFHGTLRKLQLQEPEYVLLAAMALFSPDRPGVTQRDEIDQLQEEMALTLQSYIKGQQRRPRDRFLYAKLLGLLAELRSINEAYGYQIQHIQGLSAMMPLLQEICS
# X-box-binding protein 1 (Homo sapiens), sequence (P17861 whole entry, looked up): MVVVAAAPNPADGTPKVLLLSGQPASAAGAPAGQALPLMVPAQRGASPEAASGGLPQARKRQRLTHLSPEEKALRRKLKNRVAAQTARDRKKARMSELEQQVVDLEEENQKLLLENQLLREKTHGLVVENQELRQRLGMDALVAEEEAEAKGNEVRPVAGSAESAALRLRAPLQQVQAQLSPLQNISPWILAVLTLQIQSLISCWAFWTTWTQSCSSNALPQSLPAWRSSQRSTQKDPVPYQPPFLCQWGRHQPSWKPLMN
# Estrogen receptor (Homo sapiens), sequence (P03372 whole entry, looked up, the tested form may be a part): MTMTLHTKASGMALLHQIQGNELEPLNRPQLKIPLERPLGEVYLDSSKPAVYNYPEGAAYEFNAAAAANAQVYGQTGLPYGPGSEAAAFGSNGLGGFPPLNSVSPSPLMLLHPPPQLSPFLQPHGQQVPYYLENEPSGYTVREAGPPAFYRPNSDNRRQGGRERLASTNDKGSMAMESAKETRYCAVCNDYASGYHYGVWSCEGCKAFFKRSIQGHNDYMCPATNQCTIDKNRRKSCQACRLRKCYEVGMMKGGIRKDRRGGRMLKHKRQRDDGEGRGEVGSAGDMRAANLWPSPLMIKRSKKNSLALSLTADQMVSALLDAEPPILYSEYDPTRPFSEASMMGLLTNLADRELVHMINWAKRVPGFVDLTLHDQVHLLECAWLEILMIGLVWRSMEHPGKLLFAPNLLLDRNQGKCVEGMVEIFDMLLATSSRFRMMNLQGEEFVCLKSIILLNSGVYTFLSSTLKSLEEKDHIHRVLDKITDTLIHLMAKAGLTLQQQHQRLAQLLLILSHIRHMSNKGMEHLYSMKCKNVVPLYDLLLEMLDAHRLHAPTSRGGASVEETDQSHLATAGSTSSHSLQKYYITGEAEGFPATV
# Signal transducer and activator of transcription 3 (Homo sapiens), sequence (P40763 whole entry, looked up): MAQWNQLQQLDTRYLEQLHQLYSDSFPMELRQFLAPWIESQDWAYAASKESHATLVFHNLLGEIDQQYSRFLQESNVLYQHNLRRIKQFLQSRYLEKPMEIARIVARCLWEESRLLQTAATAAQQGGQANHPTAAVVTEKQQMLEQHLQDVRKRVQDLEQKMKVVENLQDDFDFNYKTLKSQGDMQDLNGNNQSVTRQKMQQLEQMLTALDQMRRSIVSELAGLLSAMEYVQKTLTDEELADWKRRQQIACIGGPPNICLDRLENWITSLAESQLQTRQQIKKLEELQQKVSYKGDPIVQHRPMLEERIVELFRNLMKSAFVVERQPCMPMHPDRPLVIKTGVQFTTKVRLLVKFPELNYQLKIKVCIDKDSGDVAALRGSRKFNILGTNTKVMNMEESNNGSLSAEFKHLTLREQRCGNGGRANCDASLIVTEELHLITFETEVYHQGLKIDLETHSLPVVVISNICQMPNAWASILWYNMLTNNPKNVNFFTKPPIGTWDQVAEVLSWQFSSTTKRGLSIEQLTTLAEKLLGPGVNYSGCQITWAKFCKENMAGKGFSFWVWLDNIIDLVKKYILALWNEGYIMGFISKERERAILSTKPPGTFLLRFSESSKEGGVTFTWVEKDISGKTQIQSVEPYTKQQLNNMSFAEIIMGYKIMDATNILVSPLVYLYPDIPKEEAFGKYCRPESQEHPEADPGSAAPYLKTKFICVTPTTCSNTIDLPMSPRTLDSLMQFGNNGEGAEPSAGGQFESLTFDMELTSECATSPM
compound,measurement,setting,value
CN(C)Cc1ccccc1O,outcome,[1],inactive
same,outcome,[2],inactive
same,outcome,[3],inactive
same,outcome,[4],inactive
same,outcome,[5],inactive
same,outcome,[6],inactive
same,outcome,[7],inactive
same,outcome,[8],inactive
same,outcome,[9],inactive
same,AC50,[10],165 µM (active)
same,outcome,[11],inactive
same,outcome,[12],inactive
same,outcome,[13],inactive
same,outcome,[14],inactive
same,outcome,[15],inactive
same,outcome,[16],inactive
same,outcome,[17],inactive
same,outcome,[18],inactive
O=C(O)C(F)(F)C(F)(F)C(F)F,outcome,[1],inactive
same,outcome,[2],inactive
same,outcome,[3],inactive
same,outcome,[4],inactive
same,outcome,[5],inactive
same,outcome,[6],inactive
same,outcome,[7],inactive
same,outcome,[8],inactive
same,outcome,[9],inactive
same,outcome,[10],inactive
same,outcome,[11],inactive
same,outcome,[12],inactive
same,outcome,[13],inactive
same,outcome,[14],inactive
same,outcome,[15],inactive
same,outcome,[16],inactive
same,outcome,[17],inactive
same,outcome,[19],inactive
FC(F)(F)C(F)(F)C(F)(F)C(F)(F)C(F)(F)C(F)(F)C(F)(F)C(F)(F)CCS,outcome,[1],inactive
same,outcome,[2],inactive
same,outcome,[4],inactive
same,outcome,[5],inactive
same,outcome,[6],inactive
same,outcome,[7],inactive
same,outcome,[8],inactive
same,outcome,[9],inactive
same,outcome,[10],inactive
same,outcome,[11],inactive
same,outcome,[12],inactive
same,outcome,[13],inactive
same,outcome,[14],inactive
same,outcome,[15],inactive
same,outcome,[16],inactive
same,outcome,[20],inactive
same,outcome,[17],inactive
same,outcome,[18],inactive
same,outcome,[19],inactive
OCC(F)(F)C(F)(F)C(F)(F)F,outcome,[1],inactive
same,outcome,[2],inactive
same,outcome,[4],inactive
same,outcome,[5],inactive
same,outcome,[6],inactive
same,outcome,[7],inactive
same,outcome,[8],inactive
same,outcome,[9],inactive
same,outcome,[10],inactive
same,outcome,[11],inactive
same,outcome,[12],inactive
same,outcome,[13],inactive
same,outcome,[14],inactive
same,outcome,[15],inactive
same,outcome,[20],inactive
same,outcome,[17],inactive
same,outcome,[18],inactive
same,outcome,[19],inactive
CC(C)(C)C(=O)CC(=O)C(F)(F)C(F)(F)C(F)(F)F,outcome,[1],inactive
same,outcome,[3],inactive
same,outcome,[4],inactive
same,outcome,[5],inactive
same,outcome,[6],inactive
same,outcome,[7],inactive
same,outcome,[8],inactive
same,outcome,[9],inactive
same,outcome,[10],inactive
same,outcome,[11],inactive
same,outcome,[12],inactive
same,outcome,[13],inactive
same,outcome,[14],inactive
same,outcome,[15],inactive
same,outcome,[16],inactive
same,outcome,[20],inactive
same,outcome,[17],inactive
same,outcome,[18],inactive
CCCCCCCOC(=O)c1ccccc1C(=O)OCCCCCCC,outcome,[1],inactive
same,AC50,[3],5.36 µM (active)
same,outcome,[4],inactive
same,outcome,[5],inactive
same,outcome,[6],inactive
same,outcome,[7],inactive
same,outcome,[8],inactive
same,outcome,[9],inactive
same,outcome,[10],inactive
same,outcome,[11],inactive
same,outcome,[12],inactive
same,outcome,[13],inactive
same,outcome,[14],inactive
same,outcome,[15],inactive
same,outcome,[16],inactive
same,outcome,[20],inactive
same,outcome,[17],inactive
Nc1ccc(Oc2cccc(Oc3ccc(N)cc3)c2)cc1,outcome,[1],inactive
same,AC50,[3],25.7 µM (active)
same,AC50,[4],89.5 µM (active)
same,AC50,[5],14.9 µM (active)
same,outcome,[6],inactive
same,outcome,[7],inactive
same,AC50,[8],136 µM (active)
same,AC50,[9],173 µM (active)
same,AC50,[10],26.8 µM (active)
same,AC50,[11],27.4 µM (active)
same,outcome,[12],inactive
same,outcome,[13],inactive
same,outcome,[14],inactive
same,outcome,[15],inactive
same,AC50,[16],2.58 µM (active)
same,outcome,[20],inactive
same,AC50,[17],42 µM (active)
